# Bioassay records from PubChem BioAssay.
# Menin-MLL TR inh: inhibitors of human menin-MLL interaction, mutant MLL peptide | O00255 | hit rate 0.23% among 270,000 | Menin + Texas Red MLL mutant peptide, fluorescence polarization | Potency, µM (highest dose often 61.6 µM), for the others: at the top dose FP activity change, negative = inhibition, hits mostly inhibitors; active = well fitted inhibition curve with a large enough effect in the polarisation, with a control signal flat, not every such curve was filed as active; inconclusive = small, poorly fitted or top-dose-only effect, or effect the other way, or a change in a side signal; inactive = no such curve, though single readings can be large or run the other way; the % refers to the polarisation; note: potency is the fitted concentration of half-maximal effect; % of control where 0% means no effect
# Target sequence (O00255 whole entry, looked up): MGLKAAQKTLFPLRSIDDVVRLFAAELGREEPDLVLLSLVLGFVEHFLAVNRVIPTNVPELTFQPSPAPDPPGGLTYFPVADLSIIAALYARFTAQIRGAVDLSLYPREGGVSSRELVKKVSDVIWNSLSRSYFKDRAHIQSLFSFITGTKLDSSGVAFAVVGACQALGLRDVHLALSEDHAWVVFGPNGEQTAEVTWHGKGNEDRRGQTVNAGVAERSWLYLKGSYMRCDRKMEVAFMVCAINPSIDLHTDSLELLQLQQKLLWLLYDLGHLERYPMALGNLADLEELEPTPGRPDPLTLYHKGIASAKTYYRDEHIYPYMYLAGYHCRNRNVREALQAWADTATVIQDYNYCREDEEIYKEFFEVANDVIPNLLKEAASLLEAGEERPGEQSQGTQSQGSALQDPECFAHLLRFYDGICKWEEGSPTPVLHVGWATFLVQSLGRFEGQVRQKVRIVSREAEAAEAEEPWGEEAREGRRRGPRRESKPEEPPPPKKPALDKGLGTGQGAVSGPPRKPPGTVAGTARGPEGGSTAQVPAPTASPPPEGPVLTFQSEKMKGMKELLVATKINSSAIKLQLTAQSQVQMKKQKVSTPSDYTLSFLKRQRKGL
# Menin-MLL FL inh: displaces fluorescein MLL peptide from human menin. Fluorescence polarization, fluorescein-MLL peptide displacement from menin. FP activity change, % at 61.4 µM. 290,000 tested, under 10 active. AID 1766; active = well fitted curve in the direction sought with a large enough effect in the polarisation, not every such curve was filed as active; inconclusive = small, poorly fitted or top-dose-only effect, or effect the other way, or a change in a side signal; inactive = no such curve, though single readings can be large or run the other way; the % refers to the polarisation; note: % of control where 0% means no effect
# p53 reactivator: re-activators of mutant p53 | H1299 p53-A138V BP100-luciferase reporter, luminescence, 24 h | Potency, µM (doses to about 92.2 µM), without a hit: at the highest dose activity change, positive = activation, actives largely listed as activators | hit rate 0.063% among 320,000 | AID 504706; active = well fitted activation curve with a large enough effect; inconclusive = small, poorly fitted or top-dose-only effect; inactive = no such curve, though single readings can be large or run the other way; note: potency is the fitted concentration of half-maximal effect; % of control where 0% means no effect; nearly all actives have a fitted effect of over 45% in size
#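 H1299 (p53-null), stable ts p53-A138V + BP100-Luc; 1000 cells/well, Opti-MEM/10% FBS; cpd 4 pt, 1:5; 24 h, 37 deg C, 5% CO2; detection reagent 10 min RT; luminescence.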
# ClpP mod: qHTS Assay for Activators of ClpP; ATP-dependent Clp protease proteolytic subunit (Bacillus subtilis (strain 168)), P80244; purified B. subtilis ClpP, FRET peptide cleavage, 20 min; Potency, µM (top dose mostly 57.5 µM), without a hit: at the top dose activity change, negative = active; hit rate 1.9% among 340,000; AID 651965, 2013; active = well fitted falling curve with a large enough effect; inconclusive = small, poorly fitted or top-dose-only effect; inactive = no such curve, though single readings can be large or run the other way; note: potency is the fitted concentration of half-maximal effect; the source files actives as falling curves though it sought activators and does not explain the sign; nearly all actives have a fitted effect of over 65% in size
#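 Purified B. subtilis ClpP, 10 microg/mL final in Tris/HCl pH8 with KCl, BSA, glycerol and Tween-20, cleaved an Abz/nitrotyrosine-quenched decapeptide. Fluorescence (ex 320, em 430) was read at 0 and 20 min at room temperature. Delta was normalized to 5.8 microM ADEP and DMSO/no-enzyme controls.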
# MLL CXXC-DNA inh: inhibitors of human MLL CXXC domain-DNA interaction | MLL-CXXC / FITC-HOXA9 DNA fluorescence polarization | Q03164 | Potency, µM (series often up to 115 µM), for inactives: at the highest dose activity change, negative = inhibition, most hits filed as inhibitors | hit rate 0.037% among 290,000; active = well fitted inhibition curve with a large enough effect in the polarisation, with a control signal flat, not every such curve was filed as active; inconclusive = small, poorly fitted or top-dose-only effect, or effect the other way, or a change in a side signal; inactive = no such curve, though single readings can be large or run the other way; the % refers to the polarisation; note: potency is the fitted concentration of half-maximal effect
#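 Steps: dispense CXXC domain solution (7 uM) → pin compounds or unlabeled HOX-A9 DNA control → 5 min ambient → add FLSN-HOX-A9 solution (50 nM) → spin → 30 min ambient → fluorescence polarization. Tris pH 7.5/NaCl/DTT/BSA buffer.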
# Numbers without * were called inactive; u = inconclusive; x = no result shown; [ ] = another dose, or the depositor's remark. Many of the other results were omitted from the sample, so hits are more common in it than they were.
SMILES,Menin-MLL TR inh,Menin-MLL FL inh,p53 reactivator,ClpP mod,MLL CXXC-DNA inh
CCCCN(CC)c1nc(C)nc2c1c(C)c(C)n2-c1c(C)cc(C)cc1C,-11%,3,x,x,x
Nc1nc2nccc(-c3ccc(Cl)cc3)n2n1,-6%,-2,u,57%,-2%
CCOc1ccc(C(=O)NCc2ccccn2)cc1,-7%,2,17%,-3%,10%
Fc1ccccc1-c1nc(-c2ccncc2)no1,3%,1,15%,2%,35%
CCC(C)Sc1cccc(-c2nc3ccc(Cl)cn3c2NCc2ccccc2)c1 (stereo not given),x,x,9%,25µM*,x
CN(C)c1ccc(CNC(=O)c2cc3ccccn3n2)cc1,x,x,x,-3%,x
Cc1nn(C)cc1/C=C/C(=O)c1cccs1,30%,5,20µM*,u,-2%
CCOc1ccc(NCc2cc3cc(OC)ccc3[nH]c2=O)cc1,x,5,0%,0%,-5%
Cn1nc(/C=C/c2ccccc2)ccc1=O,-28%,0,18%,x,2%
C(=C\c1cc(/C=C/c2ccccc2)ncn1)/c1ccccc1,u,4,13%,35µM*,14%
COCCC(=O)N1CCC(Oc2ccc(C(=O)NCCCC3CCCC3)cc2)CC1,x,x,-1%,32µM*,4%
COc1ccc(-c2cc(-c3ccccc3)nc(SCC(=O)Nc3nccs3)c2C#N)cc1,u,7,5%,28µM*,11%
CCOC(=O)C(CCc1ccccn1)c1ccccc1 (stereo not given),x,x,x,7.9µM*,x
COc1cccc(N2CC(C(=O)N3CCC4(CC3)CC(=O)c3ccccc3O4)CC2=O)c1 (stereo not given),x,x,-3%,28µM*,x
CCOc1ccccc1NC(=O)CCc1c(C)nc2c3cccnc3nn2c1C,x,x,x,28µM*,x
CCOc1ccc(CCNC(=O)c2sc3ncccc3c2-n2cccc2)cc1OCC,x,x,x,-3%,x
CCOC(=O)N(C(=O)c1ccccc1)c1ccccc1,x,x,x,1%,x
CCCCC(=O)Nc1nnc(/C=C/c2ccc(OC)cc2)s1,9%,-6,-8%,5%,17%
CCOc1ccccc1NC(=O)CCNC(=O)Cn1ccc2ccccc2c1=O,-25%,-2,-5%,x,29%
CN(C)CCCN=Cc1c(O)n(Cc2ccccc2)c(=O)c2ccccc12,x,0,-3%,25µM*,-1%
CCOC(=O)c1cnn2c(C(F)(F)F)cc(-c3ccco3)nc12,10%,1,-2%,32µM*,-2%
N#Cc1c(N)nc2c(c1-c1ccco1)CCCCC2,x,x,x,-20%,x
Cc1ccc(Cl)c(N/C=C/C(=O)c2ccccc2)c1,0%,-4,40µM*,-3%,4%
c1ccc(-c2nnc(-c3ccco3)o2)cc1,-6%,3,u,14µM*,7%
COc1ccc(N2CCN(C(=O)c3cccc(NC(=O)c4nsc5ccccc45)c3)CC2)cc1,x,x,x,1%,x
SMILES,Menin-MLL TR inh,Menin-MLL FL inh,p53 reactivator,ClpP mod,MLL CXXC-DNA inh
COCCOc1cc(NC(=O)c2sccc2Oc2ccc([N+](=O)[O-])cc2F)c(Cl)cc1Cl,20%,-3,-4%,14µM*,11%
COc1ccc(NCc2cc(=O)[nH]c3ccccc23)cc1,40µM*,-21,3%,-12%,21%
Cc1ccccc1NC(=O)Cn1c(C)nc2ccc(N)cc2c1=O,1%,1,-1%,28µM*,1%
Cc1ccc(-c2cc(C#N)c(=O)n(Cc3c(Cl)cccc3Cl)c2)cc1,2%,0,-5%,7.1µM*,10%
COc1cc2c(cc1NS(=O)(=O)N1CCCC1)oc1ccccc12,x,0,-2%,25µM*,6%
Cc1ccc(-c2nc(=Nc3c(C)cc(C)cc3C)sn2-c2ccccc2)cc1,x,x,x,2%,x
Cc1ccc(-c2n[nH]c(=S)n2Cc2ccccc2)cc1,0%,-1,1%,-26%,-1%
COc1ccc(C2CC(c3cccs3)=NN2C(=O)CSc2nc3ccccc3o2)cc1 (stereo not given),0%,4,0%,32µM*,-16%
CSc1nnc(-c2sc3cc(C(F)(F)F)cnc3c2-c2ccccc2)n1C,u,3,0%,32µM*,3%
CC/C(=C/c1ccccc1OC)c1cc(-c2ccccc2)cc2oc3ccccc3c12,x,x,x,4%,x
FC(F)(F)c1cc(-c2ccccc2)nc2ncnn12,12%,1,-20%,28µM*,7%
COc1ccccc1Nc1nn2c(=O)c3ccc(C(=O)NCCc4ccccc4)cc3nc2s1,x,x,x,-26%,x
C=C1CCN(C(CC(C)C)C(=O)NCCCc2ccccc2)S(=O)(=O)c2ccccc21 (stereo not given),-6%,1,x,x,x
CN1CC[C@H](c2c(O)cc(O)c3c(=O)cc(-c4ccccc4Cl)oc23)[C@@H](O)C1,x,x,x,0%,x
CCOC(=O)c1[nH]c2ccc(C)cc2c1N,-1%,0,u,25µM*,2%
O=Nc1ccc(/C=C/c2ccnc3ccccc23)cc1,x,x,x,1%,x
Cc1ccc(C(=O)OCC(=O)Nc2ccc(N3CCOCC3)cc2)cc1,x,x,9%,32µM*,x
c1ccc2c(c1)ccc1[nH]c3c(c12)CCCC3,x,x,x,18µM*,x
O=C(C[n+]1cc2ccccc2c2ccccc21)c1ccccc1,x,12,20%,25µM*,-6%
CCOc1ccc(/C=C/C(=O)N(CC)CC(=O)Nc2c(F)cccc2F)cc1OC,x,x,x,4%,x
CC1CCN(c2oc(-c3ccc(COc4ccc(Cl)cc4)o3)nc2C#N)CC1,x,x,x,25µM*,x
Cc1ccc(NC(=O)c2ccc(NC(=O)N3CCSc4ncccc43)cc2)c(Cl)c1,x,x,x,28µM*,x
Cc1ccc(-c2nnc(SCC(=O)Nc3ccc4c(c3)oc3ccccc34)n2C)c(Cl)c1,-5%,3,3%,1%,19%
